Bioassay records as filed in PubChem BioAssay.
KCNQ2 pot: enhances the rat KCNQ2 potassium channel; O88943; CHO-K1 KCNQ2, FluxOR thallium flux fluorescence; active compounds read high; B-score at 10 µM; 310,000 tested, 0.54% active;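 active = fluorescence ratio B-score at least 3 SD of library B-scores, with initial fluorescence B-score within 3 of them, cut at about 5.3 in these data; same plate scores as AID 2156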;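 note: B-score of peak minus minimum over baseline fluorescence ratio after K+ and Tl+ stimulus; positive B-score means potentiation of KCNQ2 with more thallium influx and brighter signal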
KCNQ2 block: KCNQ2 (rat) channel inhibition; CHO-K1 KCNQ2, FluxOR thallium flux, 20 min; active compounds read low; AID 2156; B-score at 10 µM; 310,000 tested, 1.1% active; O88943;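 active = fluorescence ratio B-score at most minus 3 library SDs, with starting brightness B-score within 2 library SDs, cut at about -5.5 in these data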
Kir21 conf inh: confirmation of mouse Kir2.1 potassium channel inhibitors | Kir2.1-expressing cells, FluxOR thallium flux fluorescence; active compounds read low | 2,300 tested, 41% active | shares compounds with KCNQ2 pot | Tl flux remaining, % of negative control (active compounds read low), % at 10 µM | AID 2032;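 active = Primary-screen hit whose thallium flux fell at least 3 control SD below untreated wells in both duplicates, with normal baseline fluorescence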;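 note: 0% = blank wells without stimulus and 100% = stimulated no-compound controls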
Target sequence (P35561 whole entry, looked up): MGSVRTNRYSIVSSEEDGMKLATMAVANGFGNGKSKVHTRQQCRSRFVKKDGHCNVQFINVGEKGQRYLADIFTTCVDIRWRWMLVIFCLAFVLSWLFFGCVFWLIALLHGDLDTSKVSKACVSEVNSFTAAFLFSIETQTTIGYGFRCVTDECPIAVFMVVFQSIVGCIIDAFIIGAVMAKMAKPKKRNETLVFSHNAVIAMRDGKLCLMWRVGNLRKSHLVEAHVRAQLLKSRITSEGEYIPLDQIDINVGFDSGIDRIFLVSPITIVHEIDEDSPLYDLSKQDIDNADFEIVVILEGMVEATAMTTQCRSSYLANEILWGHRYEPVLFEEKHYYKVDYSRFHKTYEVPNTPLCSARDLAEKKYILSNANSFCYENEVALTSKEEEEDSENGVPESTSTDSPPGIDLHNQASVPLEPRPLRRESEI
HEK293 Tl flux: alters thallium flux in parental HEK293 cells, Kir2.1 counter-screen | shares compounds with KCNQ2 pot | FluxOR thallium flux fluorescence; 0% = unstimulated blank wells | FluxOR signal as % of negative control (100 = no effect), % at 10 µM | 2,300 tested, 19% active | AID 2105;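 active = dye signal at least 3 control SD above or below untreated wells in both duplicates, raw fluorescence within 3, either direction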;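 note: percent is based on the flux ratio of peak minus minimum fluorescence over baseline F0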
CHO-K1 ctr: alters thallium flux in parental CHO-K1 cells, KCNQ2 counter-screen | 1,200 tested, 43% active | shares compounds with KCNQ2 pot | FluxOR thallium flux fluorescence; zero = vehicle mean+3SD, 100% = vehicle-minus-blank window | AID 2282 | activity increase over 3SD of controls, % at 10 µM;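 active = signal rise of at least 3 SD above the untreated control mean, in both duplicate wells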;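 note: counter screen of KCNQ2 potentiator hits so any rise reflects channel-independent effects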
KCNQ1 sel pot: tests whether KCNQ2 potentiators also act on human KCNQ1; shares compounds with KCNQ2 pot; CHO KCNQ1 stable, FluxOR thallium flux fluorescence; beyond 3SD, as % of vehicle-control signal; activation over 3SD threshold, % at 10 µM; 1,200 tested, 28% active;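 active = fluorescence ratio rise of at least 3 SD of vehicle wells above their mean, in both replicate wells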;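 note: 0% = vehicle mean plus 3 SD and 100% = vehicle minus unstimulated blank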
KCNQ2 pot conf: rat KCNQ2 channel potentiator confirmation; shares compounds with KCNQ2 pot; CHO-KCNQ2 cells, FluxOR thallium flux fluorescence; potentiation, less the hit threshold, % at 10 µM; 1,200 tested, 68% active;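 active = fluorescence ratio rising 3 SD or more over the vehicle control mean in both replicates, plus primary screen hit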;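 note: peak minus minimum thallium fluorescence divided by baseline after K/Tl stimulus; 0% = vehicle mean plus 3 SD and 100% = vehicle minus unstimulated blank difference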
Kir21 spec: tests whether KCNQ2 potentiators also affect mouse Kir2.1 | activity over 3SD threshold, % at 10 µM | HEK293 Kir2.1, FluxOR thallium flux fluorescence | 1,200 tested, 2% active | shares compounds with KCNQ2 pot;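 active = fluorescence ratio rise of at least 3 SD above the vehicle-control mean, seen in both replicates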;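 note: 0% = vehicle mean plus 3 SD and 100% = vehicle minus no-stimulus blank window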
KCNQ2 W236L pot: potentiates the retigabine-insensitive rat KCNQ2 W236L mutant channel. current increase over 3SD of negative controls (%), active compounds read high, % at 25 µM. shares compounds with KCNQ2 pot. CHO KCNQ2-W236L, automated patch clamp current. 940 tested, 10% active;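 active = current increase at least 3 SD of the untreated controls above them in both duplicate recordings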
* marks the source's active call; other numbers are inactive results; i = inactive; . = not tested or not shown. Most compounds without a hit are left out; they make up all but 1.6% or so of the library.

SMILES	KCNQ2 pot	KCNQ2 block	Kir21 conf inh	HEK293 Tl flux	others
O=[N+]([O-])c1cccc(-c2csc(Nc3ccccc3)n2)c1	0.15	i	i	i
Cc1nc(NC(=O)c2ccccc2)sc1-c1csc(Nc2cccc(F)c2)n1	0.54	i	.	.
O=C(CC12CC3CC(CC(C3)C1)C2)Nc1c(F)cccc1F	10*	i	i	i	CHO-K1 ctr=-6;KCNQ1 sel pot=-25;KCNQ2 pot conf=33*;Kir21 spec=-26;KCNQ2 W236L pot=i
O=C(c1ccccc1)c1ccc(OCC(O)CNCc2ccc(F)cc2)cc1 (stereo unspecified)	.	i	26%*	i
O=C(Nc1ccc(Oc2ccc3ccccc3c2)cc1)c1ccco1	11*	i	i	i	CHO-K1 ctr=10*;KCNQ1 sel pot=10*;KCNQ2 pot conf=28*;Kir21 spec=-17;KCNQ2 W236L pot=7.7%*
CC12CCC(=O)N1C(C(=O)Nc1cc(Cl)ccc1N1CCOCC1)CS2 (stereo unspecified)	.	i	.	.
Cc1ccccc1Cn1nc(C)c(NC(=O)c2ccccc2)c1C	0.03	i	i	i
Cc1ccc([N+](=O)[O-])cc1NC(=O)Nc1cccc(F)c1	1.8	i	.	.
CCN(/C=N/c1sc2c(c1C#N)CCCCC2)CC	.	i	.	.
Cc1ccc(NC(=O)CSc2ncnc3ccccc23)cc1S(=O)(=O)N1CCCCCC1	.	i	.	.
COc1ccccc1CNc1ncc(-c2ccc(F)cc2)n1C	0.13	i	.	.
CCOc1ccc(Nc2ccnc3cc(Cl)ccc23)cc1	.	i	.	.
O=S(=O)(Nc1cc(Cl)cc(Cl)c1)N1CCOCC1	0.25	i	.	.
Cc1cc(C)cc(NC(=O)CSc2nnc(-c3cc(C)[nH]n3)n2N)c1	1.9	i	.	.
CCCc1cc(=O)[nH]c(SCC(=O)c2cc(C)n(CC(F)(F)F)c2C)n1	6.4*	i	i	i	CHO-K1 ctr=-13;KCNQ1 sel pot=74*;KCNQ2 pot conf=-16;Kir21 spec=-48
COc1ccc2[nH]c(=O)c(C(c3nnnn3C3CCCCC3)N3CCN(C)CC3)cc2c1 (stereo unspecified)	.	i	.	.
CCCOc1ccc(C(=O)NC2CCSc3ccccc32)cc1 (stereo unspecified)	.	i	.	.
COc1ccc(CCNC(=O)CSc2nnc3ccc(-c4ccccn4)nn23)cc1	0.37	i	.	.
COc1ccc(C(=O)c2no[n+]([O-])c2C(=O)c2ccc(OC)cc2)cc1	.	i	.	.
COc1ccc(Br)cc1/C=N/Nc1cccc(C(=O)O)c1	0.77	i	.	.
CC(C)CC(=O)NC(=S)Nc1nc(-c2cccc3ccccc23)cs1	8.4*	i	i	i	CHO-K1 ctr=3.5*;KCNQ1 sel pot=9.8*;KCNQ2 pot conf=-11;Kir21 spec=-20
O=C(CSc1nc2ccsc2c(=O)n1CC1CCC(C(=O)O)CC1)NCCc1ccc(Cl)cc1 (stereo unspecified)	.	i	.	.
COc1cccc(N2CCN(c3nc(-c4ccccc4C)cc(=O)[nH]3)CC2)c1	.	i	.	.
Cc1ccc(CNC(=O)[C@H](Cc2ccccc2)NC(=O)C2CCNCC2)cc1	.	i	.	.
CCOc1cc(C2C(C(=O)c3ccco3)=C(O)C(=O)N2CC2CCCO2)ccc1O (stereo unspecified)	.	i	.	.
SMILES	KCNQ2 pot	KCNQ2 block	Kir21 conf inh	HEK293 Tl flux	others
Cc1ccc2c(c1)N(CC(=O)NC1CCCCCC1)C(=O)c1cccnc1O2	.	i	.	.
CC(=O)Nc1ccc(NS(=O)(=O)c2ccc3c(c2)oc(=O)n3C)cc1	.	i	.	.
O=C(O)COc1ccc(/C=C/c2nc3ccc([N+](=O)[O-])cc3s2)cc1	1.9	i	.	.
O=C1NC(=S)S/C1=C\c1ccc2ccccc2c1	11*	i	i	i	CHO-K1 ctr=55*;KCNQ1 sel pot=-12;KCNQ2 pot conf=42*;Kir21 spec=-38;KCNQ2 W236L pot=i
Cc1csc(NC(=O)CSc2nc(C(C)C)nc3ccccc23)n1	6.2*	i	.	.	CHO-K1 ctr=18*;KCNQ1 sel pot=-29;KCNQ2 pot conf=1.0*;Kir21 spec=-70;KCNQ2 W236L pot=i
CC(Sc1nnc(CC(=O)Nc2ccccc2F)n1C)C(=O)Nc1nccs1 (stereo unspecified)	0.35	i	.	.
CC(=O)N(CC(=O)O)c1ccccc1	0.66	i	.	.
C/C(=C/CCC(C)[C@H]1CC[C@@]2(C)C3=C(CC[C@]12C)[C@@]1(C)CCC(=O)C(C)(C)[C@@H]1CC3)C(=O)O (stereo partly specified)	21*	i	i	i	CHO-K1 ctr=1.4*;KCNQ1 sel pot=-11;KCNQ2 pot conf=-26;Kir21 spec=-33
CCOC(=O)C1=C(C)N=c2s/c(=C/c3ccccc3)c(=O)n2C1c1ccc(OC)c(OC)c1 (stereo unspecified)	.	i	.	.
CCc1ccc(Nc2n[n+](-c3ccccc3)c(/C=C/c3ccccc3)s2)cc1	.	i	74%*	i
COc1ccc(C)cc1NC(=O)C(OC(=O)Cn1cnc2c1c(=O)n(C)c(=O)n2C)c1ccccc1 (stereo unspecified)	0.65	i	.	.
CCCCOC(=O)Cn1c(=O)n(CC(=O)OCCCC)c2ccccc21	.	i	i	i
c1ccc(-c2ccccc2OCCOCCN2CCc3ccccc3C2)cc1	.	i	50%*	i
O=C(Nc1ccccc1)NC1CCCCCCC1	0.03	i	.	.
NC(=O)C1CCN(CC(O)COc2ccc(-c3ccccc3)cc2)CC1 (stereo unspecified)	.	i	.	.
C/C(=N\NC(=O)C1COc2ccccc2O1)c1ccc(N2CCOCC2)cc1 (stereo unspecified)	9.2*	i	i	i	CHO-K1 ctr=26*;KCNQ1 sel pot=-14;KCNQ2 pot conf=-20;Kir21 spec=-35
Cc1cccc(NC(=O)C2(c3ccccc3)CC2(Cl)Cl)c1 (stereo unspecified)	.	i	.	.
CN(C)CC/C=C1/c2ccc(F)cc2Sc2ccc(Cl)cc21	-5.8	-5.8*	i	i
COc1ccc(CNCC(O)COc2ccc(C(C)(C)c3ccccc3)cc2)cc1 (stereo unspecified)	.	i	41%*	65%*
O=C(N/N=C/c1ccco1)c1cc(-c2ccc3ccccc3c2)n[nH]1	9.2*	i	i	i	CHO-K1 ctr=54*;KCNQ1 sel pot=-13;KCNQ2 pot conf=32*;Kir21 spec=-27;KCNQ2 W236L pot=i
C=CCN(c1nc(C)cc(OC)n1)S(=O)(=O)c1ccc(C)cc1	.	i	.	.
CCCCNC(=O)N(O)C1N(/N=C/c2ccccc2OC)C(=S)SC1(C)C (stereo unspecified)	.	i	.	.
Cn1c(SCC(=O)O)nnc1-c1ccc2ncccc2c1	.	i	.	.
O=[N+]([O-])c1cccc(S(=O)(=O)Nc2nc3ccccc3nc2Nc2cccc(S(=O)(=O)N3CCCCC3)c2)c1	8.2*	i	i	i	CHO-K1 ctr=-13;KCNQ1 sel pot=17*;KCNQ2 pot conf=-26;Kir21 spec=-39
